Compound activity deposited in PubChem by National Center for Advancing Translational Sciences (NCATS).
BAZ2B inh: blocks human BAZ2B; Q9UIF8; Potency, µM (top dose mostly 114 µM), inactives show at the highest dose activity change, negative = inhibition, most hits filed as inhibitors; actives 4.4% (n = 360,000); AlphaScreen BAZ2B-H3K14Ac peptide displacement; also: potency is read from the fitted curve at half-maximal effect; % is scaled to controls: 0 for no effect and ±100 for the full control effect; nearly all actives have a fitted effect of over 60% in size
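BAZ2B 50 nM plus b-H3(5-23)K14Ac 50 nM, PBS pH 7.4/0.01% Tween-20, 30 min RT; compound added (max 110 uM), 30 min RT; streptavidin donor/Ni-chelate acceptor beads 10 ug/mL final, 20 min dark; AlphaScreen read.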
HP1b binding inh: blocks HP1-beta chromodomain binding to methylated histone tails. AlphaScreen HP1-beta / biotin-H3K9me3 peptide binding. Potency, µM (top dose mostly 114 µM), for the others: at the top dose activity change, negative = inhibition, actives largely listed as inhibitors. actives 0.56% (n = 390,000). AID 540317; also: potency is read from the fitted curve at half-maximal effect; nearly all actives have a fitted effect of over 70% in size
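AlphaScreen: HP1-beta (50 nM) preformed 30 min with biotin-H3(1-18)K9me3 peptide (50 nM) in PBS pH 7.4, 0.01% Tween-20. Compound added for 30 min at RT, then streptavidin donor/nickel chelate acceptor beads (10 ug/mL) for 30 min.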
JMJD2A Tudor inh: inhibitors of human JMJD2A Tudor domain | AlphaScreen JMJD2A-Tudor / H3K4me3 peptide binding | actives 4.4% (n = 390,000) | Potency, µM (highest dose often 114 µM), for the others: at the top dose activity change, negative = inhibition, hits mostly inhibitors | O75164; also: potency is read from the fitted curve at half-maximal effect; % is scaled to controls: 0 for no effect and ±100 for the full control effect; nearly all actives have a fitted effect of over 50% in size
PI5P4K alpha inh: inhibitors of human PI5P4K alpha. max response, %. PI5P4Kalpha enzyme, ADP-Glo luminescence, 60 min; active compounds read low. actives 1.2% (n = 330,000). AID 652105; active = max response of -50% or lower; inconclusive = between -30% and -50%; inactive = -30% or higher; also: value at the top dose of about 77 µM; % is scaled to controls: 0 for no effect and ±100 for the full control effect
Target sequence (P48426 whole entry, looked up): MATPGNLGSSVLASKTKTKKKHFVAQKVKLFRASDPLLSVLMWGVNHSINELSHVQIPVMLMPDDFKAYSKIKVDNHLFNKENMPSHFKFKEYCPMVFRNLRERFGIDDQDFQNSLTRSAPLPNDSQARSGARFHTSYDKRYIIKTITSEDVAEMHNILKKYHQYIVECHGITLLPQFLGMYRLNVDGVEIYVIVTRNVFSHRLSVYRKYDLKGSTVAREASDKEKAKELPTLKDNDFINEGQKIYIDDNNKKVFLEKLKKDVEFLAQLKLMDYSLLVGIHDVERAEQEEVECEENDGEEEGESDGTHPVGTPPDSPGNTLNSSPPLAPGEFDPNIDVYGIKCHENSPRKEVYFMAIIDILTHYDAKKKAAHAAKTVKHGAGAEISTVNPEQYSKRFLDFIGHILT
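ADP-Glo luminescence end-point read after a 60 min room-temperature kinase reaction of PI5P4Kalpha plus substrate, initiated with ATP at 5 microM final. Buffer: 0.038 M HEPES pH 7.4, EGTA, 0.1% CHAPS, 5% DMSO.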
PLK1 PBD block: PLK1 (human) polo-box domain binding inhibition. P53350. AID 720504. Plk1 PBD binding of FITC phosphopeptide, fluorescence polarization. actives 2.8% (n = 360,000). Potency, µM, for the others: max response, negative = inhibition, hits mostly inhibitors; also: potency is read from the fitted curve at half-maximal effect; series mostly up to about 57 µM; % is scaled to controls: 0 for no effect and ±100 for the full control effect; nearly all actives have a fitted effect of over 65% in size
KAT2A inh: blocks human GCN5L2 histone acetyltransferase; Q92830; GCN5L2 HAT assay, ThioGlo1 CoA-SH fluorescence; Potency, µM (series often up to 58.9 µM), without a hit: at the highest dose activity change, negative = inhibition, most hits filed as inhibitors; actives 0.21% (n = 390,000); AID 504327; also: potency is read from the fitted curve at half-maximal effect; % is scaled to controls: 0 for no effect and ±100 for the full control effect
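Free CoA generated was detected with ThioGlo1 (50uM) fluorescence at Ex340nm/Em540nm, read immediately and after 20 min at room temperature. Enzyme, 20 nM in HEPES pH 7.5 buffer, saw compounds 15 min before adding 75uM H3(1-25) peptide and 70uM acetyl-CoA.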
An asterisk follows results filed as active; [ ] = remark or other dose. Only some compounds are listed: those with a hit (about 7% of all), similar ones and a draw of the others. Unless noted, calls follow the shape of the dose curve; as a rule, active = well fitted curve in the direction sought with a large enough effect; inconclusive = small, poorly fitted or top-dose-only effect, or another doubt; inactive = no such curve, though single readings can be large; an effect the other way counts as inactive or inconclusive.

What do the screens show for `CC(=O)c1cccc(OCC(O)CNCC2CCCCC2)c1` (stereo not drawn)?
BAZ2B inh: 56µM*; HP1b binding inh: 71µM*; JMJD2A Tudor inh: 8.9µM*; PI5P4K alpha inh: -8; PLK1 PBD block: -2%; KAT2A inh: 16%

Results for NS(=O)(=O)c1ccc(NC(=S)NCc2ccco2)cc1 ?
BAZ2B inh: inconclusive; HP1b binding inh: inconclusive; JMJD2A Tudor inh: -29%; PI5P4K alpha inh: -21; PLK1 PBD block: 27µM*; KAT2A inh: -2%

Results for S=C(NCCCN1CCOCC1)N1CCN(c2nc(-c3ccc(Cl)cc3)cs2)CC1 ?
BAZ2B inh: -13%; HP1b binding inh: -25%; JMJD2A Tudor inh: inconclusive; PI5P4K alpha inh: -2; PLK1 PBD block: -17%; KAT2A inh: 3%

Results for COc1ccc(C(C)=O)cc1CSc1nc2cc(C(=O)O)ccc2c(=O)n1Cc1ccccc1 ?
BAZ2B inh: 50µM*; HP1b binding inh: 15%; JMJD2A Tudor inh: -31%; PI5P4K alpha inh: -60*; PLK1 PBD block: inconclusive; KAT2A inh: -7%

How did O=C(Nc1cccc(Cl)c1)O/N=C\c1ccncc1 do in these assays?
BAZ2B inh: -2%; HP1b binding inh: 34%; JMJD2A Tudor inh: 1%; PLK1 PBD block: 9.5µM*; KAT2A inh: 4%

What do the screens show for `Cc1ccc(-n2c(C)cc(/C=N/NC(N)=S)c2C)cc1`?
BAZ2B inh: inconclusive; HP1b binding inh: -20%; JMJD2A Tudor inh: inconclusive; PI5P4K alpha inh: -19; PLK1 PBD block: -11%; KAT2A inh: -2%

Results for Cc1ccc(CN2CCN(/N=C/c3ccccc3)CC2)cc1 ?
BAZ2B inh: inconclusive; HP1b binding inh: inconclusive; JMJD2A Tudor inh: inconclusive; PI5P4K alpha inh: 6; PLK1 PBD block: 1%; KAT2A inh: -1%

How did Cc1ccc(-c2csc3ncnc(N4CCN(S(=O)(=O)c5cccs5)CC4)c23)cc1 do in these assays?
BAZ2B inh: -3%; HP1b binding inh: 21%; JMJD2A Tudor inh: -19%; PI5P4K alpha inh: 1; PLK1 PBD block: 1%; KAT2A inh: -3%

What do the screens show for `CCOc1ccc(CCNC(=O)c2cccc(Nc3nc4ccccc4nc3-n3nc(C)cc3C)c2)cc1OCC`?
BAZ2B inh: 3%; HP1b binding inh: 34%; JMJD2A Tudor inh: 2%; KAT2A inh: -5%

How did c1cc(OCCCN2CCCCC2)ccc1CN1CCCCC1 do in these assays?
BAZ2B inh: -16%; HP1b binding inh: 15%; JMJD2A Tudor inh: -10%; PI5P4K alpha inh: 1; PLK1 PBD block: 4%; KAT2A inh: -4%

What do the screens show for `CCc1ccc(OCCOCC(O)CNC(C)CC)cc1` (stereo not drawn)?
BAZ2B inh: -4%; HP1b binding inh: 36%; JMJD2A Tudor inh: -5%; PI5P4K alpha inh: 20; PLK1 PBD block: 6%; KAT2A inh: -8%

How did COc1cc(OC)c2ccc(=O)oc2c1C(CCN1CCCC1)c1ccc(N(C)C)cc1 (stereo not drawn) do in these assays?
BAZ2B inh: 40µM*; HP1b binding inh: -22%; JMJD2A Tudor inh: 56µM*; PI5P4K alpha inh: 4; PLK1 PBD block: -2%; KAT2A inh: -13%

Results for C(=N\N1CCN(C2c3ccccc3-c3ccccc32)CC1)/c1ccccn1 ?
BAZ2B inh: 20µM*; HP1b binding inh: inconclusive; JMJD2A Tudor inh: 18µM*; PI5P4K alpha inh: 24; PLK1 PBD block: -8%; KAT2A inh: -14%

Results for CCOC(=O)c1c(-c2ccccc2)csc1NC(=O)C(C)NCc1ccco1 (stereo not drawn) ?
BAZ2B inh: 50µM*; HP1b binding inh: 28µM*; JMJD2A Tudor inh: inconclusive; PI5P4K alpha inh: 1; PLK1 PBD block: -19%; KAT2A inh: -10%

Results for c1ccc(Cn2ncc3c(NCc4ccco4)ncnc32)cc1 ?
BAZ2B inh: 79µM*; HP1b binding inh: 21%; JMJD2A Tudor inh: inconclusive; PLK1 PBD block: 1%; KAT2A inh: -1%

How did Cc1ccccc1Nc1ncnc2c1cnn2Cc1ccccc1 do in these assays?
BAZ2B inh: 2%; HP1b binding inh: 10%; JMJD2A Tudor inh: -20%; PI5P4K alpha inh: -15; PLK1 PBD block: 2%; KAT2A inh: -3%

Results for O=C(O)c1cc(N/N=C/c2c(O)ccc3ccccc23)ccc1Cl ?
BAZ2B inh: 40µM*; HP1b binding inh: inconclusive; JMJD2A Tudor inh: inconclusive; PI5P4K alpha inh: -12; PLK1 PBD block: 17µM*; KAT2A inh: -14%
